Test results: PubChem BioAssay (Tox21)
Several values for one entry are separate records, joined by “and”; a condition that tells them apart may be missing. Equal entries are not always repeated. Values without a mark were called inactive. Records with an inconclusive call do not appear. Entries that show only a call come without a potency. Activity calls are given as the source filed them. Unless noted, the call rests on the fitted dose curve; in most records, active means well fitted curve in the direction sought with a large enough effect in the repeat runs; inconclusive means weak or mixed curves; inactive means no such curve, though single readings can be large; an effect the other way counts as inactive or inconclusive.

Legend:
[1] = molecular target: Thyrotropin receptor (Homo sapiens) (UniProt P16473); test: qHTS assay to identify small molecule antagonists of the thyroid stimulating hormone receptor (TSHR) signaling pathway (AID 1259385; calls by dose curve; further: nearly all actives have a fitted effect of over 20% in size; further: potency means the concentration at half of the fitted maximal effect)
Chain of Thyrotropin receptor (Homo sapiens) (P16473 whole entry, looked up): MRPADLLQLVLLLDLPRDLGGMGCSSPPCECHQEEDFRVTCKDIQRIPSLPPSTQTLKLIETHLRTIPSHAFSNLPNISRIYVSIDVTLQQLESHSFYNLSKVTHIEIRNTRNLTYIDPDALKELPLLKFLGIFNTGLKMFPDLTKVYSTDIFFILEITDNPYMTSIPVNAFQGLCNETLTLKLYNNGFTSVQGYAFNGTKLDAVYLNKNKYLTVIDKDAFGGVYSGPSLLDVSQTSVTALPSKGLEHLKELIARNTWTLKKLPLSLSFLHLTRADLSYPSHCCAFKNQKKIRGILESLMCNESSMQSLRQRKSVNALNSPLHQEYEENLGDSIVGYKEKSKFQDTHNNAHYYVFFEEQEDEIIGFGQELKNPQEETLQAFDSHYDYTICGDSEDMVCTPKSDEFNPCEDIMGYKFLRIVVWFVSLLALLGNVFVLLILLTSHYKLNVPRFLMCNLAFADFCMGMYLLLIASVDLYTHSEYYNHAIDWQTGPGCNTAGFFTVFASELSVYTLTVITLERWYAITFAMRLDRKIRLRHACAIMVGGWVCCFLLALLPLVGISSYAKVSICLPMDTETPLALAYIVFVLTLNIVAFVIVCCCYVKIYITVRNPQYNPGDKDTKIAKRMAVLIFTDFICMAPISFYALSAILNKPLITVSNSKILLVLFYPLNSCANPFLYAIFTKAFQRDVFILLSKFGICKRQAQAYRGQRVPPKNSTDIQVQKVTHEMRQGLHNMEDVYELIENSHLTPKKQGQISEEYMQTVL
Outline: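 Antagonist mode: compound-treated TSHR-expressing HEK293 cells were stimulated with 1.5 ng/mL TSH (final) in presence of Ro20-1724 for 30 min at RT. HTRF cAMP detection after 1 h; each compound tested at 15 concentrations, triplicate.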

[2] = qHTS assay to identify small molecule agonists of the estrogen receptor alpha (ER-alpha) signaling pathway in the presence of an antagonist - cell viability counter screen (AID 1259386);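 further: cells exposed to compounds for 22 h at 37 °C before the viability read; nearly all actives have a fitted effect of over 30% in size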; further: potency means the concentration at half of the fitted maximal effect
Outline: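 Using estrogen-depleted VM7Luc4E2 cells, the 15-concentration compound series was applied together with 10.0nM ICI-182,780 and incubated 22hr at 37C/5% CO2. Cell viability was then scored by CellTiter-Fluor.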

[3] = molecular target: Progesterone receptor (Homo sapiens) (UniProt P06401); test: qHTS assay to identify small molecule agonists of the progesterone receptor (PR) signaling pathway (AID 1346784; calls by dose curve; further: nearly all actives have a fitted effect of over 30% in size)
Chain of Progesterone receptor (Homo sapiens) (P06401 whole entry, looked up): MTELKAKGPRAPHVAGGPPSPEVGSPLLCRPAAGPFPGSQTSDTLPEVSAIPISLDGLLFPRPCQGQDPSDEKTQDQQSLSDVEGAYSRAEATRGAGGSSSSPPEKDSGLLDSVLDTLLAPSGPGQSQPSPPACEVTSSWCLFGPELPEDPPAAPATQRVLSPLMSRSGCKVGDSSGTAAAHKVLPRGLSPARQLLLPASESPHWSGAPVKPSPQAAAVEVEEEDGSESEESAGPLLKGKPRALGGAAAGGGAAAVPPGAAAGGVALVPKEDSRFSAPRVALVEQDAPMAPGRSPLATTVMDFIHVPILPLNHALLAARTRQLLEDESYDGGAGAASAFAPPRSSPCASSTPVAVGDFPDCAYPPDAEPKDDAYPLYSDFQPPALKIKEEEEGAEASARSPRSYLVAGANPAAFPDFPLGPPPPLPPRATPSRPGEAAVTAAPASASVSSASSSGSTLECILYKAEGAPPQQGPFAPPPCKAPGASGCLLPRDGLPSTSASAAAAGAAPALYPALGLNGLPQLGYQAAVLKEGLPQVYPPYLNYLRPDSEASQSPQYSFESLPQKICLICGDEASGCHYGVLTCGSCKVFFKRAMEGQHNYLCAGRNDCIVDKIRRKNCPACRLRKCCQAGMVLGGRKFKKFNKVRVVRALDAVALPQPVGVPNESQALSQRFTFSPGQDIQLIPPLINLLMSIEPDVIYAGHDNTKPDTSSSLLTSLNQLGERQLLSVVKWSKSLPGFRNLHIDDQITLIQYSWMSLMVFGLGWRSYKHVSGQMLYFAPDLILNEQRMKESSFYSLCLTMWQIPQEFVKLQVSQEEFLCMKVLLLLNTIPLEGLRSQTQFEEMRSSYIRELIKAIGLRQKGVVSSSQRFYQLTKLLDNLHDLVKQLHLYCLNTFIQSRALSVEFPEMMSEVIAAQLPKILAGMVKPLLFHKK
Outline: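 PR-UAS-bla HEK 293T cells carrying a UAS-driven beta-lactamase reporter were seeded in medium with 2% charcoal-stripped FBS, preincubated 6 hr at 37C, then exposed to compounds in DMSO for 16 hr; agonism was read by LiveBLAzer B/G FRET fluorescence.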

[4] = molecular target: Progesterone receptor (Homo sapiens) (UniProt P06401); test: qHTS assay to identify small molecule antagonists of the progesterone receptor (PR) signaling pathway (AID 1346795; active means well fitted inhibition curve with a large enough effect in the signal ratio in the repeat runs, not every such curve was filed as active; the % refers to the signal ratio; further: potency means the concentration at half of the fitted maximal effect)
Outline: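 PR-UAS-bla HEK293T cells carrying a UAS-driven beta-lactamase reporter were plated in medium with 2% charcoal-stripped FBS and rested 6 hr at 37C. Compounds were added with 1 nM R5020 (final) for 16 hr, then FRET substrate loaded 2 hr at room temperature.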

[5] = qHTS assay to identify small molecule antagonists of the progesterone receptor (PR) signaling pathway - cell viability counter screen (AID 1346798); further: series mostly up to about 92 µM; nearly all actives have a fitted effect of over 50% in size
Outline: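 PR-UAS-bla HEK293T cells in medium with 2% charcoal-stripped FBS were treated with compounds plus R5020 for 16 hr at 37C. Cell viability was then read by CellTiter-Glo luminescence after 30 min at room temperature in the same wells.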

[6] = qHTS assay to identify small molecule agonists of the progesterone receptor (PR) signaling pathway - cell viability counter screen (AID 1346799; calls by dose curve; further: nearly all actives have a fitted effect of over 45% in size)
Outline: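 PR-UAS-bla HEK293T cells, 3,000 per well in medium with 2% charcoal-stripped FBS, were preincubated 6 hr at 37C, then exposed to compounds for 16 hr; viability was read as CellTiter-Glo luminescence after 30 min at room temperature.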

[7] = qHTS assay to identify small molecule antagonists of the TGF-beta/Smad signaling pathway - cell viability counter screen (AID 1346824); further: nearly all actives have a fitted effect of over 50% in size
Outline: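 Cytotoxicity counter-screen run in the same wells as the beta-lactamase Smad reporter read: CellTiter-Glo luminescence after 30 min at room temperature. HEK 293T SBE-bla cells had 5 hr compound exposure at 37 C with TGF-beta1 (0.25 ng/mL stock).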

[8] = qHTS assay to identify small molecule agonists of the TGF-beta/Smad signaling pathway - cell viability counter screen (AID 1346829); further: nearly all actives have a fitted effect of over 45% in size; further: potency means the concentration at half of the fitted maximal effect
Outline: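 CellTiter-Glo luminescence readout; SBE-bla HEK 293T cells, overnight plating, compound 5 hr at 37 C/5% CO2, then bla substrate 2 hr RT, then CellTiter-Glo 30 min RT.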

[9] = qHTS assay to identify small molecule agonists of the TGF-beta/Smad signaling pathway (AID 1346859; active means well fitted activation curve with a large enough effect in the signal ratio in the repeat runs, not every such curve was filed as active; the % refers to the signal ratio; further: series mostly up to about 77 µM)
Outline: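 HEK 293T cells stably carrying a beta-lactamase reporter driven by the Smad binding element were seeded overnight, exposed to DMSO-dissolved compounds for 5 hr at 37 C, 5% CO2, then loaded with FRET substrate for 2 hr at room temperature.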

[10] = molecular target: Thyrotropin-releasing hormone receptor (Homo sapiens) (UniProt P34981); test: qHTS assay to identify small molecule antagonists of the thyrotropin-releasing hormone receptor (TRHR) signaling pathway (AID 1346877; active means well fitted inhibition curve with a large enough effect in the repeat runs, not every such curve was filed as active; further: series mostly up to about 51 µM)
Chain of Thyrotropin-releasing hormone receptor (Homo sapiens) (P34981 whole entry, looked up): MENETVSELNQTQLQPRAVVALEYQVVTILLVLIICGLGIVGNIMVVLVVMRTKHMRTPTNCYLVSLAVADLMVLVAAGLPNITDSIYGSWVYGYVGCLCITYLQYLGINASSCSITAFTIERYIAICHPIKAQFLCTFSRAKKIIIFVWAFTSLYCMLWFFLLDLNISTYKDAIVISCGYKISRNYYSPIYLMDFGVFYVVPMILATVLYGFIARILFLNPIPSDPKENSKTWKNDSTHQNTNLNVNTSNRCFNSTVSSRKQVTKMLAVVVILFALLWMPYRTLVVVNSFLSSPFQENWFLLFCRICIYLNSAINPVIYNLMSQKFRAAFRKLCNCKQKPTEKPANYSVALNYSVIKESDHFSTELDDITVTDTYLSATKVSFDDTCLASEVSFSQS
Outline: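 Calcium signal in dye-loaded TRHR/HEK293 cells; compounds added 5 min before TRH (1 nM final); fluorescence monitored 3 min at 1 s steps.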

[11] = molecular target: Thyrotropin-releasing hormone receptor (Homo sapiens) (UniProt P34981); test: qHTS assay to identify small molecule agonists of the thyrotropin-releasing hormone receptor (TRHR) signaling pathway (AID 1346891; calls by dose curve; further: series mostly up to about 58 µM)
Outline: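 TRHR-expressing HEK293 cells were plated 18 h at 37 °C/5% CO2, loaded with calcium dye 2 h at 37 °C, then given compound in DMSO; fluorescence was read kinetically for 3 min at 1 s intervals.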

[12] = Human pregnane X receptor (PXR) small molecule agonists, qHTS cell viability counter screen (AID 1346977); further: nearly all actives have a fitted effect of over 50% in size
Outline: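 PXR-Luc HepG2 cells in medium with 5% charcoal-stripped FBS were pre-incubated 5hr, then exposed to compounds for 24hr at 37C. Viability was read in the same wells by CellTiter-Fluor fluorescence, reagent added after 23hr with a 1hr incubation.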

[13] = Caspase-3/7 induction in HepG2 cells by small molecules, qHTS assay (AID 1346978); further: nearly all actives have a fitted effect of over 15% in size
Outline: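 Caspase-3/7 induction was measured by Caspase-Glo 3/7 luminescence (30 min, room temperature) after a 17 hr compound exposure of wild-type HepG2 cells seeded at 2,000 per well and pre-incubated 5 hr.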

[14] = Caspase-3/7 induction in CHO-K1 cells by small molecules, qHTS assay (AID 1346980); further: nearly all actives have a fitted effect of over 15% in size
Outline: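 Luminescent Caspase-Glo 3/7 read (30min, room temperature) quantified apoptosis induction. Cells were wild-type CHO-K1, treated with compound for 17hr at 37 C and 5% CO2.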

[15] = molecular target: Nuclear receptor subfamily 1 group I member 2 (Homo sapiens) (UniProt O75469); test: Human pregnane X receptor (PXR) small molecule agonists, qHTS assay (AID 1346982); further: nearly all actives have a fitted effect of over 35% in size; further: potency means the concentration at half of the fitted maximal effect
Chain of Nuclear receptor subfamily 1 group I member 2 (Homo sapiens) (O75469 whole entry, looked up): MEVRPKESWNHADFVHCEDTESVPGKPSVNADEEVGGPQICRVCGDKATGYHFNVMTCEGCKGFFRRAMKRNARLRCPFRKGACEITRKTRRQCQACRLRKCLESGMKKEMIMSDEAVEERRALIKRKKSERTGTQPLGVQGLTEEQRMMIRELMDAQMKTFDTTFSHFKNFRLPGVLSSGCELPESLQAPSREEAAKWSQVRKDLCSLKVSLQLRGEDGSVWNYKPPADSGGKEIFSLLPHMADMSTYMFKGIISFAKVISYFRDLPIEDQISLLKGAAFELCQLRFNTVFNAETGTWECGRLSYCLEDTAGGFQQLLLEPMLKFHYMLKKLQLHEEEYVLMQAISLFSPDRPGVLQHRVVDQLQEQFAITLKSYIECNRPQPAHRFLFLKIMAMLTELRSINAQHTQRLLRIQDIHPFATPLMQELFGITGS
Outline: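 Tox21 qHTS; PXR-Luc HepG2; compounds pinned from DMSO; 24 hr, 37 C; ONE-Glo luciferase detection, 30 min room temperature.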

[16] = Caspase-3/7 induction in CHO-K1 cells by small molecules, qHTS cell viability counter screen (AID 1346979); further: nearly all actives have a fitted effect of over 35% in size; further: potency means the concentration at half of the fitted maximal effect
Outline: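 Wild-type CHO-K1 cells were seeded at 1,500 per well, rested 5hr at 37 C, then exposed to compounds in DMSO. After 16hr, CellTiter-Fluor reagent was added and fluorescence read 1hr later as the viability measure.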

[17] = Caspase-3/7 induction in HepG2 cells by small molecules, qHTS cell viability counter screen (AID 1346981); further: nearly all actives have a fitted effect of over 30% in size; further: potency means the concentration at half of the fitted maximal effect
Outline: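 After a 5-hr attachment period at 37 C and 5% CO2, wild-type HepG2 cells received compounds in DMSO. Sixteen hours later CellTiter-Fluor was dispensed and the fluorescent signal quantified after a further hour.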

[18] = molecular target: Nuclear receptor subfamily 1 group I member 2 (Homo sapiens) (UniProt O75469); test: CYP3A4 induction through human pregnane X receptor (PXR) by small molecules, qHTS assay (AID 1346984); further: nearly all actives have a fitted effect of over 40% in size; further: potency means the concentration at half of the fitted maximal effect
Outline: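 Cells (DPX-2; HepG2 with PXR element plus CYP3A4-promoter luciferase) settled 5hr, then were treated 24hr at 37C. A 3hr, 3uM-final Luciferin-IPA step preceded luminescence measurement with One-Glo.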

[19] = molecular target: Nuclear receptor subfamily 1 group I member 2 (Homo sapiens) (UniProt O75469); test: Human pregnane X receptor (PXR) activation by small molecules, qHTS assay (AID 1346985); further: nearly all actives have a fitted effect of over 40% in size
Outline: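 DPX-2 cells (HepG2 co-transfected with a PXR response element and a CYP3A4-promoter luciferase construct) were seeded at 2,000 per well, rested 5 hr at 37C, then exposed to DMSO-dissolved compounds for 24 hr. Activation was read as luciferase luminescence.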

[20] = molecular target: Nuclear receptor subfamily 1 group I member 2 (Rattus norvegicus) (UniProt Q9R1A7); test: Rat pregnane X receptor (rPXR) activation by small molecules, qHTS assay (AID 1346983); conditions: rPXR luciferase reporter cells, One-Glo luminescence, 24 h; max activation: hits give high values; further: nearly all actives have a fitted effect of over 20% in size
Chain of Nuclear receptor subfamily 1 group I member 2 (Rattus norvegicus) (Q9R1A7 whole entry, looked up): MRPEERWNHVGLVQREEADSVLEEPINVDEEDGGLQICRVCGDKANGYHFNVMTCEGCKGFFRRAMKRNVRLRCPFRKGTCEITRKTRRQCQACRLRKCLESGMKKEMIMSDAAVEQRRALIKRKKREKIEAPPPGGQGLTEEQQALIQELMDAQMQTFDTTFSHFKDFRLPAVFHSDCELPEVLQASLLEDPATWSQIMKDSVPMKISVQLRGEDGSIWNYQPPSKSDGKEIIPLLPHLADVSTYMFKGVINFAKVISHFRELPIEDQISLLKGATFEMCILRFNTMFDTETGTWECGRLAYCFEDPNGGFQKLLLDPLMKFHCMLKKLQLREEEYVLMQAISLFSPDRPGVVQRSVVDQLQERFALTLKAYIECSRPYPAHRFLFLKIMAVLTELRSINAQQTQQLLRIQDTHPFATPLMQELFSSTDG
Outline: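 Luminescent readout (One-Glo luciferase, 30 min room temperature) followed 24 hr compound treatment at 37 C of rPXR cells plated 2,000 per well and preincubated 5hr; qHTS format with compounds delivered in DMSO.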

Structure (SMILES)	Potency [1]	Potency [2]	Potency [3]	Potency [4]	Potency [5]	Potency [6]	Potency [7]	Potency [8]	outcome [9]	Potency [10]	Potency [11]	Potency [12]	Potency [13]	Potency [14]	Potency [15]	Potency [16]	Potency [17]	Potency [18]	Potency [19]	max activation [20]
C=C(C#N)CCC#N	inactive	inactive	inactive	inactive	inactive	inactive	inactive	inactive	inactive	inactive	inactive	inactive	inactive	inactive	inactive					
O=C(O)CC(Cl)C(=O)O (configuration not stated)	inactive	inactive	inactive	inactive	inactive	inactive	inactive	inactive	inactive	inactive	inactive	inactive	inactive	inactive	inactive	inactive				
Cl/C=C\C[N+]12CN3CN(CN(C3)C1)C2	inactive	inactive	inactive	inactive	inactive	inactive	inactive	inactive	inactive	inactive	inactive	inactive	inactive		inactive	inactive	inactive			
CC(=O)[C@H]1CC[C@H]2[C@@H]3CC[C@H]4C[C@](C)(O)CC[C@]4(C)[C@H]3CC[C@]12C																		inactive	inactive	
C#CCOC(C(=O)OCCN(C)C)(c1ccccc1)c1ccccc1																		15.8 µM (active)	inactive	
Nc1ccc([N+](=O)[O-])cc1[N+](=O)[O-]	inactive	53.1 µM (active)	inactive		inactive	inactive	inactive	inactive	inactive	inactive	inactive		inactive	inactive	inactive	47.3 µM (active)				
CC1(C)CCC(Cc2ccc(Cl)cc2)C1(O)Cn1cncn1 (configuration not stated)	inactive	inactive	inactive	4.33 µM (active)		inactive	inactive	inactive	inactive	inactive	inactive		inactive		9.69 µM (active)	68.6 µM (active)				
Clc1ccc(C(OCCN2CCCCC2)c2ccccc2)cc1 (configuration not stated)	inactive	inactive	inactive		inactive	inactive	inactive	inactive		inactive	inactive		inactive	inactive	inactive	inactive	inactive	12.6 µM (active)	inactive	-3.11%
C(=NC1CCCCC1)=NC1CCCCC1	inactive	inactive	inactive	inactive			inactive	49.3 µM (active)		inactive	inactive		inactive	inactive	61.5 µM (active) and 54.5 µM (active)	13.8 µM (active)				
CCCCN=C=O	inactive	inactive	inactive	inactive		inactive	inactive	inactive	inactive	inactive	inactive	inactive	inactive	inactive	inactive	inactive	inactive			
CCOC(=O)CBr	inactive	inactive	inactive		inactive	inactive	inactive	inactive	inactive	inactive	inactive		inactive	inactive	inactive	inactive	inactive			
O=C(O)C1(c2ccc3c(c2)OC[C@H](Cc2ccc(-c4ccccc4)cc2)[C@H]3O)CCCC1	inactive	inactive	inactive	48.6 µM (active)			inactive	inactive					inactive				inactive			
CCc1ccc(C(=O)NN(C(=O)c2cc(C)cc(C)c2)C(C)(C)C)cc1	inactive	5.45 µM (active)	inactive		inactive		inactive	inactive	inactive	inactive	inactive	inactive		inactive	inactive	27.3 µM (active)	9.69 µM (active)			
O=[N+]([O-])c1ccccc1CCl	inactive	inactive	inactive		inactive	inactive	inactive	inactive	inactive	inactive	inactive	inactive	inactive	inactive	0.0039 µM (active)		inactive			
CCCN(CC1CC1)c1c([N+](=O)[O-])cc(C(F)(F)F)cc1[N+](=O)[O-]	inactive	inactive	inactive		inactive	inactive	inactive	inactive	inactive	inactive	inactive	inactive	inactive	inactive	19.3 µM (active)		inactive			
CN1[C@@H]2CC[C@H]1CC(OC(=O)c1cc(Cl)cc(Cl)c1)C2 (some centres not stated)	26.6 µM (active)	inactive	inactive	inactive			inactive	inactive	inactive	inactive	inactive		inactive	inactive	inactive	inactive	inactive			
O=C1c2ccccc2C(=O)C1C(=O)C(c1ccccc1)c1ccccc1	inactive	inactive	inactive			inactive	inactive	inactive	inactive	inactive	inactive	inactive	inactive	inactive				inactive	inactive	-0.238%
CNP(=O)(OC)Oc1ccc(C(C)(C)C)cc1Cl (configuration not stated)	inactive	inactive	inactive				inactive	inactive	inactive	inactive	inactive	inactive	inactive		17.2 µM (active)		inactive			
O=C1C(=O)c2cccc3cccc1c23	inactive	inactive	inactive		inactive	inactive	inactive	inactive	inactive	inactive	inactive	inactive		inactive	54.4 µM (active)	21.7 µM (active)				
CCCN(CCCl)c1c([N+](=O)[O-])cc(C(F)(F)F)cc1[N+](=O)[O-]	inactive	inactive	inactive			inactive	inactive	inactive	inactive	inactive	inactive	inactive		inactive	21.7 µM (active)	inactive	inactive			
COC1=CC(=O)O[C@@H](CCc2ccccc2)C1	inactive	inactive	inactive		inactive	inactive	inactive	inactive		inactive	inactive		inactive	inactive	63.6 µM (active)		inactive			
